Measured values reported in PubChem BioAssay (NCATS).
Records with an inconclusive call do not appear. Calls of active or inactive are those of the source. Calls come from the whole dose curve.

Key:
[1] = qHTS drug screen for cell cycle checkpoint inhibitors in PARPi-resistant BRCA-mutant ovarian cancer cell lines. (AID 1963452); conditions: PEO1/OlaR viability, CellTiter-Glo luminescence, 96 h; for Z-AUC: stronger effect = lower value; note: potency is the fitted concentration of half-maximal effect
Method in brief: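 PEO1, PEO4 and PEO1/OlaR ovarian cancer cells, 600 per well, exposed 96 h at 37C to a dilution series. Viability read by CellTiter-Glo luminescence, normalized to DMSO and empty wells; activity summarized as Z-AUC.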

[2] = qHTS for identification of novel therapeutic agents for treatment of microphthalmiaassociated transcription factor (MiT) renal cell carcinoma (RCC) (AID 1963991); conditions: CellTiter-Glo, 48 h, stronger effect = lower value
Method in brief: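 Three TFE3-fusion RCC cell lines (UOK109, UOK124, UOK145), 500 cells/well, were exposed to the 1912-compound MIPE 4.0 library for 48 hours at 37 C. Viability was read by CellTiter-Glo luminescence, normalised to DMSO (100%) and empty wells (0%), with 11-concentration curve fits.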

[3] = measured here: PEO1 parental Z-AUC
[4] = TFE3-RCC UOK109 viability, measured here: UOK109 Z-AUC
[5] = TFE3-RCC viability, measured here: UOK124 Z-AUC
[6] = TFE3-RCC viability, measured here: UOK145 Z-AUC

Compound | Z-AUC [1] | Z-AUC [1, 3] | Z-AUC ([1]; measured here: PEO4 Z-AUC) | z-score [2, 4] | z-score [2, 5] | z-score [2, 6] | Potency [1]
COc1ccc(CCN(C)CCCOc2ccc(S(=O)(=O)c3[nH]c4ccccc4c3C(C)C)cc2)cc1OC | -0.498 (inactive) | 0.248 | 0.439 |  |  |  | 
N#CC(c1ccnc(NCCc2cccnc2)n1)c1nc2ccccc2s1 (stereo not given) | 1.07 (inactive) | 0.451 | 0.404 |  |  |  | 
Cc1cn([C@@H]2C[C@@H](O)[C@H](CO)O2)c(=O)[nH]c1=O | 0.721 (inactive) | 0.778 | 0.771 | 0.973 | 1.9 | 0.117 | 
O=C(O)C1=CC(O)C(O)[C@H](O)C1 (stereo not given in full) | 1.17 (inactive) | 1.52 | 1.23 | 1.04 | 0.866 | 0.319 | 
NC(=O)c1ccc(N(C(N)=O)c2c(F)cccc2F)nc1-c1ccc(F)cc1F | -0.305 (inactive) | -0.387 | 0.295 |  |  |  | 
CNC(=O)c1cc(Oc2ccc(NC(=O)Nc3ccc(Cl)c(C(F)(F)F)c3)c(F)c2)ccn1 | 0.96 (inactive) | 0.462 | 0.496 |  |  |  | 
Cc1nc2c([nH]1)CCN(C(=O)c1ccc(NC(=O)c3ccccc3-c3ccccc3)cc1)c1ccccc1-2 | 0.604 (inactive) | 0.56 | 0.851 | -0.104 | 0.486 | 0.369 | 
CC[C@@H]([C@H](C)O)n1ncn(-c2ccc(N3CCN(c4ccc(OCC5CO[C@@](Cn6cncn6)(c6ccc(F)cc6F)C5)cc4)CC3)cc2)c1=O (stereo not given in full) | 0.357 (inactive) | -0.0959 | -0.133 |  |  |  | 
c1ccc(CNc2nc(N3CCOc4ccccc43)nc3c2CCCC3)cc1 | 0.483 (inactive) | 0.277 | 1.17 | 0.901 | 0.197 | 0.631 | 
CCN(CCO)CCCOc1ccc2c(Nc3cc(CC(=O)Nc4cccc(F)c4)[nH]n3)ncnc2c1 | -0.614 (inactive) | -0.629 | -1.66 | 0.018 | 0.316 | 0.045 | 
Cc1cc(-c2ncc(CC(=O)Nc3ccc(-c4cnccn4)cn3)cc2C)ccn1 | -1.15 (inactive) | -0.663 | -0.646 |  |  |  | 
C[C@@]1(C(=O)Nc2ccc(F)nc2)CCCN1c1nc(Nc2cc(C3CC3)[nH]n2)c2cccn2n1 | 0.31 (inactive) | 0.238 | -0.135 |  |  |  | 
COc1cccc(OC)c1-c1cc(C(=O)NC2(C(=O)O)C3CC4CC(C3)CC2C4)nn1-c1ccnc2cc(Cl)ccc12 (stereo not given) | 1.24 (inactive) | 0.986 | 1.12 | 1.18 | 0.441 | 0.707 | 
COc1cc2nccc(Oc3ccc(NC(=O)Nc4ccc(F)cc4F)c(F)c3)c2cc1OC | 0.868 (inactive) | 0.566 | 0.26 |  |  |  | 
Cc1cccc(Nc2nc(N[C@@H]3CCCC[C@H]3N)ncc2C(N)=O)c1 | -0.597 (inactive) | -0.615 | -0.03 |  |  |  | 
CC[C@H](C)n1cc(C)c2c(C(=O)NCc3c(C)cc(C)[nH]c3=O)cc(-c3ccc(N4CCNCC4)nc3)cc21 | 1.9 (inactive) | 1.58 | 1.72 |  |  |  | 
Cn1c(=O)c(-c2c(Cl)cccc2Cl)cc2cnc(Nc3cccc(C(=O)O)c3)nc21 | 0.595 (inactive) | 0.413 | 0.693 |  |  |  | 
CCCCc1ccc(NS(=O)(=O)c2ccc(C)c(C(=O)N3CCN(c4cccc(C)c4C)CC3)c2)cc1 | 1.4 (inactive) | 1.5 | 1.44 |  |  |  | 
N#Cc1ccc(Oc2ccc3c(c2)COB3O)cc1 | 0.18 (inactive) | 0.583 | 0.594 |  |  |  | 
Cc1cc(C(C)Nc2ccccc2)c2nc(N3CCOCC3)cc(=O)n2c1 (stereo not given) | 0.744 (inactive) | 1.25 | 1.25 |  |  |  | 
Cc1ccc(C(=O)N(CCCN)[C@@H](c2nc3cc(Cl)ccc3c(=O)n2Cc2ccccc2)C(C)C)cc1 |  | -2.53 | -2.45 |  |  |  | 9.8 nM (active)
Cc1ccccc1C(C(=O)NC1CCCCC1)N(C(=O)CNc1ccc(C#N)cc1)c1cccc(F)c1 (stereo not given) | 0.169 (inactive) | 0.0819 | 0.0144 | 0.515 | 0.305 | 0.632 | 
Nc1ccn([C@@H]2O[C@H](CO)[C@@H](O)[C@H]2O)c(=O)n1 | 0.821 (inactive) | 1.45 | 1.4 |  |  |  | 
O=[N+]([O-])c1ccc(Nc2ccccc2-c2ccccc2)c2nonc12 | 0.186 (inactive) | 0.785 | 0.946 |  |  |  | 
CCOc1ccccc1N=Nc1c(C)[nH]n(-c2nc(-c3ccccc3)cs2)c1=O | 1.3 (inactive) | 1.25 | 1.22 |  |  |  | 
Cc1ccc2c(=O)c3cccc(CC(=O)O)c3oc2c1C | 0.508 (inactive) | 0.654 | 0.37 |  |  |  | 
Cc1cc2c(cc1C1(c3ccc(C(=O)O)cn3)CC1)C(C)(C)CCC2(C)C | -0.226 (inactive) | 0.647 | 0.601 | 1.13 | -2.74 | 0.66 | 
